These results are taken from ChEMBL document CHEMBL1961873, “Compounds: GSK PKIS; Assays: Nanosyn kinase panel” (2012).

Test [1] concerns the target T1, Mitogen-activated protein kinase 12 (Homo sapiens) (UniProt P53778).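 Further: values are averaged p38gamma kinase inhibition readings, compounds tested at 1 µM.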
T1 sequence (whole entry): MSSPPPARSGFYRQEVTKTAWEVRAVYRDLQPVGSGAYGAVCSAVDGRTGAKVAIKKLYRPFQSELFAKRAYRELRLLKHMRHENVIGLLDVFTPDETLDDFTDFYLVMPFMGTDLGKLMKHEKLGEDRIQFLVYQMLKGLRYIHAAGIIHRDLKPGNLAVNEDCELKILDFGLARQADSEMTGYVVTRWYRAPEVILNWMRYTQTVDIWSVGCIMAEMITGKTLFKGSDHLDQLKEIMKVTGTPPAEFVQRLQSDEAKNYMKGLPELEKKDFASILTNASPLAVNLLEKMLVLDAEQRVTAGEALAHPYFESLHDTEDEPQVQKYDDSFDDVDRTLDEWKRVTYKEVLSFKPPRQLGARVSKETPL
As to conditions: at 1 µM.

Test [2] concerns the target SRSF protein kinase 1 (Homo sapiens) (UniProt Q96SB4). The conditions noted are these: at 0.1 µM.
For test [3] the target is unchanged. As to conditions: at 1 µM.
Test [4] concerns the target Phosphatidylinositol 4,5-bisphosphate 3-kinase catalytic subunit alpha isoform (Homo sapiens) (UniProt P42336). As to conditions: at 0.1 µM.
The target is the same in test [5]. As to conditions: at 1 µM.
The target in test [6] is T2, Phosphatidylinositol 4,5-bisphosphate 3-kinase catalytic subunit delta isoform (Homo sapiens) (UniProt O00329).
T2 sequence (whole entry): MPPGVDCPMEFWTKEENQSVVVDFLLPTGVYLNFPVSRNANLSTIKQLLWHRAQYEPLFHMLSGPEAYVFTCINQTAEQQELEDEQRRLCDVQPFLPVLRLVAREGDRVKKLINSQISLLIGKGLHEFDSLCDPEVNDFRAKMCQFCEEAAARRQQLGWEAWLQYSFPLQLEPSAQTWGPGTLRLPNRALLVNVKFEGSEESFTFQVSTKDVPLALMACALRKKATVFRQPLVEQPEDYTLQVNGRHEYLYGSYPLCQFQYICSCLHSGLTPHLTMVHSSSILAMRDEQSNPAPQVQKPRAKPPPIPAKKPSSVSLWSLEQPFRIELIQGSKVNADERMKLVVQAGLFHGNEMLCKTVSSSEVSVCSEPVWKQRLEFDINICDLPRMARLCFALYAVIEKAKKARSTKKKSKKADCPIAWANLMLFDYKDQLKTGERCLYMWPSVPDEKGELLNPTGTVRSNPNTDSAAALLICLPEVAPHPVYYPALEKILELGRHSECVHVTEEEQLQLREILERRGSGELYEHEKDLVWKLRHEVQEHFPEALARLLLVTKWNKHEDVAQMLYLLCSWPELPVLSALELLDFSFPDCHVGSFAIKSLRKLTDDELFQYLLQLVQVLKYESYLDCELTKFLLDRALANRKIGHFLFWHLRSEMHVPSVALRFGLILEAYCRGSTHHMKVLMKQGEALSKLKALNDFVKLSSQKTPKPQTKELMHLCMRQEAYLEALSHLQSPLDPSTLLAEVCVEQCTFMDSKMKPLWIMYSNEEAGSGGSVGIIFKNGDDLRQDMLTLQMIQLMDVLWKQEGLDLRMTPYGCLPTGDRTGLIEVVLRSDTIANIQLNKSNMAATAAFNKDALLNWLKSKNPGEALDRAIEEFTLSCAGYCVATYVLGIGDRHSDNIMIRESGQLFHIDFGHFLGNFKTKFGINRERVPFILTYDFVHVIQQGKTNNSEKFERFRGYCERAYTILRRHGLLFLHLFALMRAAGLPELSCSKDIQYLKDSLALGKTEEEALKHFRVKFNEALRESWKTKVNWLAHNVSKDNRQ
As to conditions: at 0.1 µM.

The target of test [7] is T2, Phosphatidylinositol 4,5-bisphosphate 3-kinase catalytic subunit delta isoform (Homo sapiens). The conditions noted are these: at 1 µM.
The target of test [8] is Phosphatidylinositol 4-kinase beta (Homo sapiens) (UniProt Q9UBF8). The conditions noted are these: at 0.1 µM.
Chain of Phosphatidylinositol 4-kinase beta (Homo sapiens) (Q9UBF8 2-816 limits assumed): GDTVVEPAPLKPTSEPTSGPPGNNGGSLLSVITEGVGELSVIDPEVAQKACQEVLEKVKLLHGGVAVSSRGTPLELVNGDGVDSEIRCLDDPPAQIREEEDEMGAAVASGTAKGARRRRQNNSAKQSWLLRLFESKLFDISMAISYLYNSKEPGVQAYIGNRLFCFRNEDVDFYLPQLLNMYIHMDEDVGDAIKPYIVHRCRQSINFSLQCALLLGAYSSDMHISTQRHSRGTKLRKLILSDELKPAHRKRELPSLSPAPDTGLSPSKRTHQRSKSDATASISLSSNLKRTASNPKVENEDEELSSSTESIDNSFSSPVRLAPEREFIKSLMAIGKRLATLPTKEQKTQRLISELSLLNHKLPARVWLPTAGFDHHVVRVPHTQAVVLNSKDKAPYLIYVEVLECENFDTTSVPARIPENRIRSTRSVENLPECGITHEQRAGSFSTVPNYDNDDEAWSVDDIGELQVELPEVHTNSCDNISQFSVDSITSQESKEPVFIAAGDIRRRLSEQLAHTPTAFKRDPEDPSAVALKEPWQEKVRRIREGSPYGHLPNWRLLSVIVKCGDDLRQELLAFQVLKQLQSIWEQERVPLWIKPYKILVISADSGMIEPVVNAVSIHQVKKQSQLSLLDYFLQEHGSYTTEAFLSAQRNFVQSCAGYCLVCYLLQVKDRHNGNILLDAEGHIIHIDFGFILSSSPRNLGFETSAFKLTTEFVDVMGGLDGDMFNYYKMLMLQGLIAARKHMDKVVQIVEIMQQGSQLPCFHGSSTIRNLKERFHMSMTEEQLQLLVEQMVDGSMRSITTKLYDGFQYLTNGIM
Test [9] has the same target. The conditions noted are these: at 1 µM.
The target of test [10] is Sphingosine kinase 1 (Homo sapiens) (UniProt Q9NYA1). The conditions noted are these: at 0.1 µM.
Chain of Sphingosine kinase 1 (Homo sapiens) (Q9NYA1 whole entry): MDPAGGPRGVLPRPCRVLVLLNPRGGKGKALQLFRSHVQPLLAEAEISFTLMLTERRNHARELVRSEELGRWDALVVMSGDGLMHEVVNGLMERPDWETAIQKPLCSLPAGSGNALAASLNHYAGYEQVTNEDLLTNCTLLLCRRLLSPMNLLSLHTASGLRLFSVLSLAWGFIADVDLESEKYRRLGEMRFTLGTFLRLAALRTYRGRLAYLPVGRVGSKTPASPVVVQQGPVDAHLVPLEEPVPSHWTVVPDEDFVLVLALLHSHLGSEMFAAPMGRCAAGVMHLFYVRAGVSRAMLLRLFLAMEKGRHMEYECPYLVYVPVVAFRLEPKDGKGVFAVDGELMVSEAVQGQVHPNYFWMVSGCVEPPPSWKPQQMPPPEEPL
Test [11] shares this target. The conditions noted are these: at 1 µM.
In test [12] the target is T3, Sphingosine kinase 2 (Homo sapiens) (UniProt Q9NRA0).
T3 sequence (whole entry): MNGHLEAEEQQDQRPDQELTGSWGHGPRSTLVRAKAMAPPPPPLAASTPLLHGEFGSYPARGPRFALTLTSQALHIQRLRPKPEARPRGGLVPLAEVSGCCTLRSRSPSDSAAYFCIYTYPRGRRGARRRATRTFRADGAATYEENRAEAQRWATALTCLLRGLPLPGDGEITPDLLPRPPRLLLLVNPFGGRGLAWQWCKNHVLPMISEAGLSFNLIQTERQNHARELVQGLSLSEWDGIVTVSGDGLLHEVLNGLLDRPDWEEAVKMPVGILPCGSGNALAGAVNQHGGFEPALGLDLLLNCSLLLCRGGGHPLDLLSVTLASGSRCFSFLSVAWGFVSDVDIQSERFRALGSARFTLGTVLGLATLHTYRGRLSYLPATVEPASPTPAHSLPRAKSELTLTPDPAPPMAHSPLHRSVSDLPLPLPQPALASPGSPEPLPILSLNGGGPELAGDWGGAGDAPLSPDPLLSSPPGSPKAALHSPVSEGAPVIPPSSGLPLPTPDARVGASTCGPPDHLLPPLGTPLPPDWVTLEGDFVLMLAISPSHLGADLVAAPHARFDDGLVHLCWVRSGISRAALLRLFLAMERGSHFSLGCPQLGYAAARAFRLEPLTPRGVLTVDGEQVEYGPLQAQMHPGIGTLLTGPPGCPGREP
The conditions noted are these: at 0.1 µM.

Test [13] concerns the target T3, Sphingosine kinase 2 (Homo sapiens). As to conditions: at 1 µM.
For test [14], the target named is Casein kinase II subunit alpha (Homo sapiens) (UniProt P68400). The conditions noted are these: at 0.1 µM.
Chain of Casein kinase II subunit alpha (Homo sapiens) (P68400 whole entry, looked up): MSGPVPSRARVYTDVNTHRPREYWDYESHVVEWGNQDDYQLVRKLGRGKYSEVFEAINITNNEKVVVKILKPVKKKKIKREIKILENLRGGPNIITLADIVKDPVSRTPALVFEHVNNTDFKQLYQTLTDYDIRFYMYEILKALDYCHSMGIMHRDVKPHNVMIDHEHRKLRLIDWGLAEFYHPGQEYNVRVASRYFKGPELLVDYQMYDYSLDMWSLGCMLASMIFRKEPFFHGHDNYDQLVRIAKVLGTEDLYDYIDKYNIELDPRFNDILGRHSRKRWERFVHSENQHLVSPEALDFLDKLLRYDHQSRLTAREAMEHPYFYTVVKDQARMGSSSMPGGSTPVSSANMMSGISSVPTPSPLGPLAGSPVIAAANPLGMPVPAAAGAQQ
Test [15] has the same target. As to conditions: at 1 µM.
Test [16] addresses T4, Inhibitor of nuclear factor kappa-B kinase subunit alpha (Homo sapiens) (UniProt O15111).
T4 sequence (whole entry): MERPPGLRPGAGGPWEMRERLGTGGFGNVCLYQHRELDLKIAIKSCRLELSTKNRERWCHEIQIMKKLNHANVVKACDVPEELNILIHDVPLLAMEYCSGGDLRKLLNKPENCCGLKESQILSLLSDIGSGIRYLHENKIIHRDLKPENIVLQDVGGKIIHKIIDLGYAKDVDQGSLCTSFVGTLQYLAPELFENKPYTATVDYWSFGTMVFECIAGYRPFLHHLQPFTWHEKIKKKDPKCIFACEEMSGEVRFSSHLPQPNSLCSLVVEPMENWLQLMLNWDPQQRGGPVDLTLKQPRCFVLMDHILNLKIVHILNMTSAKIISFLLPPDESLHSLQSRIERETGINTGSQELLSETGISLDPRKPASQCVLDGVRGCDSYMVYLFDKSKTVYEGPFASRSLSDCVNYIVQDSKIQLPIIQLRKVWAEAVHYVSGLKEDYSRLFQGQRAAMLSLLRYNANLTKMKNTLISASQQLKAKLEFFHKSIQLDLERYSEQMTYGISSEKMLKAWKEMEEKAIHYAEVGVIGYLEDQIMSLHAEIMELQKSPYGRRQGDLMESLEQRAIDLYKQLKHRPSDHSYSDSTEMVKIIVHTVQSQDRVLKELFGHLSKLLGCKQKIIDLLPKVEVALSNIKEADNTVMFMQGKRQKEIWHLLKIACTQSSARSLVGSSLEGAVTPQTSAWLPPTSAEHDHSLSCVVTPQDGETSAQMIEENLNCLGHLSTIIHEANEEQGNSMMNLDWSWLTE
The conditions noted are these: at 0.1 µM.

The target of test [17] is T4, Inhibitor of nuclear factor kappa-B kinase subunit alpha (Homo sapiens). The conditions noted are these: at 1 µM.
Test [18] concerns the target T5, Inhibitor of nuclear factor kappa-B kinase subunit beta (Homo sapiens) (UniProt O14920).
T5 sequence (whole entry): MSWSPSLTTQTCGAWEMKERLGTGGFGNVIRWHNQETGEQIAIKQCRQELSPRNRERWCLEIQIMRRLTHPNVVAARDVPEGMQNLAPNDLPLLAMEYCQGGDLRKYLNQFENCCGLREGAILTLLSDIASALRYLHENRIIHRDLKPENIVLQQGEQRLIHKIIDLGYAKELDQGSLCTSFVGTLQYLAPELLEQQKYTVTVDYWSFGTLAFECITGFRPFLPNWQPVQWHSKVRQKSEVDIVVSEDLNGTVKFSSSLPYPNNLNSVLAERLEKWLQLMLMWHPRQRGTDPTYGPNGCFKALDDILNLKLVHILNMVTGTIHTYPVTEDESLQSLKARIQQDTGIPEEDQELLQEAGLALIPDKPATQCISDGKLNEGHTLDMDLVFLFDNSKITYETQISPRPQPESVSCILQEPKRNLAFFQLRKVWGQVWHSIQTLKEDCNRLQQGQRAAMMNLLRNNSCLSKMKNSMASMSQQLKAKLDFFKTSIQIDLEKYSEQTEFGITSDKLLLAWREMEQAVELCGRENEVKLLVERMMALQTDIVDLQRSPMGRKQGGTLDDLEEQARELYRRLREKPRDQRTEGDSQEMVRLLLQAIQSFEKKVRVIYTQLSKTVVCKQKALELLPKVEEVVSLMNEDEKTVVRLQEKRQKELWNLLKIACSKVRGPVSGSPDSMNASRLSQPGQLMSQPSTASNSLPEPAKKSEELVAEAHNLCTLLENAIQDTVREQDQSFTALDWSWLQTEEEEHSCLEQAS
The conditions noted are these: at 0.1 µM.

Test [19] deals with T5, Inhibitor of nuclear factor kappa-B kinase subunit beta (Homo sapiens). As to conditions: at 1 µM.
The target of test [20] is T6, Inhibitor of nuclear factor kappa-B kinase subunit epsilon (Homo sapiens) (UniProt Q14164).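 Further: mean inhibition of IKKε reported, from the GSK PKIS dataset.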
T6 sequence (whole entry): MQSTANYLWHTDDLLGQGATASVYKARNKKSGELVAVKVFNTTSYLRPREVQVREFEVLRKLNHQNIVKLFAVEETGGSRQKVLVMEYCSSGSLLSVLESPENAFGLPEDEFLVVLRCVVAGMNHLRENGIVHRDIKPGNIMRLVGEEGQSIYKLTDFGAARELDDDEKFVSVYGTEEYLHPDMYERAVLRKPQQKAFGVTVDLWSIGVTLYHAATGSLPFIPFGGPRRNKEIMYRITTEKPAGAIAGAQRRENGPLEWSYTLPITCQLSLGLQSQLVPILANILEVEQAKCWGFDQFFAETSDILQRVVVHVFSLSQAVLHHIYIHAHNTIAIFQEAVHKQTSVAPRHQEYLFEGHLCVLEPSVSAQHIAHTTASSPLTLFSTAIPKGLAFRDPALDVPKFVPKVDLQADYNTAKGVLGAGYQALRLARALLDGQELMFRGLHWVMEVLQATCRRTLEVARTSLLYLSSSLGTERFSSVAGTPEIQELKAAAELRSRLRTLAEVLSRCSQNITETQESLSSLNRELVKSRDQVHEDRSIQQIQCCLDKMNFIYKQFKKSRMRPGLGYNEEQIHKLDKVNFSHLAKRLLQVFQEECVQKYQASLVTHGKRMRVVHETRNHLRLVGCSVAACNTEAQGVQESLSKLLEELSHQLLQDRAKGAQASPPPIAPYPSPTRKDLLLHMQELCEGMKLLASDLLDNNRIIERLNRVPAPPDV
As to conditions: at 0.1 µM.

SMILES strings stand for the structures.

Chain of SRSF protein kinase 1 (Homo sapiens) (Q96SB4 whole entry): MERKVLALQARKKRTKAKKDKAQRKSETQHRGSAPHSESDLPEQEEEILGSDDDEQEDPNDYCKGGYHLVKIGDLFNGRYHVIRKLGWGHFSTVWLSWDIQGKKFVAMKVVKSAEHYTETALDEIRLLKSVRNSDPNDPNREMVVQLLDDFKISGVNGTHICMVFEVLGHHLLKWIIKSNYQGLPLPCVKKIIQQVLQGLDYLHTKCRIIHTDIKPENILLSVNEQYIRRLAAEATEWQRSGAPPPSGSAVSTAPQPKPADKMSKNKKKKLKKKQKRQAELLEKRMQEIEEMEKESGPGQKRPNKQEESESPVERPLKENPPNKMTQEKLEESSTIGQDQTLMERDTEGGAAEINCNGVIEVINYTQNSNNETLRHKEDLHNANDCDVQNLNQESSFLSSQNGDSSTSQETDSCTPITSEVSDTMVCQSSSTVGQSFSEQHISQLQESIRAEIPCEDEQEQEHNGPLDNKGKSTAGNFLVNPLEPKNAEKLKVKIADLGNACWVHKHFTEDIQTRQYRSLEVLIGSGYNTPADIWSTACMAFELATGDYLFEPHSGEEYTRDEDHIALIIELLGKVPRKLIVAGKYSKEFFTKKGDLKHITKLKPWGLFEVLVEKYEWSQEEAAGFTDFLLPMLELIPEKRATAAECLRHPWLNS
Chain of Phosphatidylinositol 4,5-bisphosphate 3-kinase catalytic subunit alpha isoform (Homo sapiens) (P42336 whole entry, canonical isoform): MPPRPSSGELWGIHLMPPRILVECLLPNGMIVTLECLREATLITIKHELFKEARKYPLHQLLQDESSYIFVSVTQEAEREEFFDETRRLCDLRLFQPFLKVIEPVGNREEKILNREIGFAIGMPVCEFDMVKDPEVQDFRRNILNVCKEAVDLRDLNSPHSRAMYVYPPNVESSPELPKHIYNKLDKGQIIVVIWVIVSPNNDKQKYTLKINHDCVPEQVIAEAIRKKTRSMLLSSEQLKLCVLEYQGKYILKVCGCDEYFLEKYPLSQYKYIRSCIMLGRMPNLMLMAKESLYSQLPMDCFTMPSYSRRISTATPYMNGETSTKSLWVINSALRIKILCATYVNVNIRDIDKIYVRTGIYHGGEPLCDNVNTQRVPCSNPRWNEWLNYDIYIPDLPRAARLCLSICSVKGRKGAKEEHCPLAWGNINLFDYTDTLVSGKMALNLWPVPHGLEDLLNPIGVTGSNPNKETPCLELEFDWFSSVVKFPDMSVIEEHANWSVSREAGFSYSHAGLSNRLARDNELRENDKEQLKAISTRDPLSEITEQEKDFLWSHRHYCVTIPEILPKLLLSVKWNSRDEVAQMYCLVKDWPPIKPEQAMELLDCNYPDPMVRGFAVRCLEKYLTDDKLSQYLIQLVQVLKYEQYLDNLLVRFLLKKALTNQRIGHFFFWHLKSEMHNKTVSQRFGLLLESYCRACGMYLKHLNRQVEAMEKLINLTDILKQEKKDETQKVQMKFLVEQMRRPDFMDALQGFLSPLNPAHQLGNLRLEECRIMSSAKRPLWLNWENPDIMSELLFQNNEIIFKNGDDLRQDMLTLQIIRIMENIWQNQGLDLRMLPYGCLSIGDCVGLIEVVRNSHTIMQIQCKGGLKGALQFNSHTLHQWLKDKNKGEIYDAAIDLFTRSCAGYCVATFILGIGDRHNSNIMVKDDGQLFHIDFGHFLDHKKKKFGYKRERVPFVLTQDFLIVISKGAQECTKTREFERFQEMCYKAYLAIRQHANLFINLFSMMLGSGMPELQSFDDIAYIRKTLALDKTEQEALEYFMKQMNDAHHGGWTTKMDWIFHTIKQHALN

`NS(=O)(=O)c1cccc(-c2ccc3c(NC(=O)C4CC4)n[nH]c3c2)c1`: the inhibition in test [1] is -1.58%; in [2] it was 1.47%; in [3], 1.47%; in test [4] it was 2.99%; in test [5], 3.6%; in test [6] it was 7.35%. Also, the inhibition was 8.71% in [7]; 1.29% in test [8]; -3.98% in [9]; 0.58% in test [10]; 2.86% in test [11]; 0.74% in [12]. The inhibition in test [13] was -0.18%; in test [14], 0.11%; in test [15] it was -0.44%; in test [16], 11.4%; in test [17], 5.2%; in test [18], -0.49%. Also, the inhibition in test [19] is -1.55%; in [20], -4.07%.
Turning to `O=C1NC(=O)C(c2ccccc2Cl)=C1Nc1cccc(O)c1`, the inhibition is 0.99% in test [1]; -0.74% in test [2]; 1.37% in [3]; 1.03% in test [4]; 1.86% in test [5]; 2.66% in [6]. The inhibition in [7] was 3.71%; in test [8], 1.19%; in test [9], -2.78%; in test [10], -1.24%; in test [11] it was -1.02%; in [12], 0.69%. Besides, the inhibition is -0.36% in test [13]; 0.98% in [14]; 0.1% in [15]; 3.36% in test [16]; 1.21% in test [17]; 3.78% in test [18]. Besides, the values for the inhibition in test [19] and in test [20] were 3.39% and 1.96%, respectively.
For `O=C1NC(=O)C(c2ccc(Cl)cc2)=C1Nc1ccc(Cl)c(C(=O)O)c1`, the inhibition was -2.21% in test [1]; 1.64% in [2]; 3.21% in test [3]; 1.09% in [4]; 2.23% in test [5]; 3.38% in [6]. Also, the inhibition in [7] was 2.76%; in test [8] it was -1.72%; in test [9], -4.96%; in test [10], -1.27%; in test [11], -0.08%; in test [12], 2.29%. Also, the inhibition in test [13] was 0.32%; in test [14] it was -0.4%; in test [15], -2.48%; in [16] it was 11.5%; in test [17] it was 4.5%; in test [18], 0.8%. The inhibition was -1.44% in test [19] and -4.08% in test [20].

As a reminder, the inhibition is the drop in the measured response relative to a control, in per cent.
